CD11b adhes inh = inhibitors of human CD11b/CD18 binding to fibrinogen; P05107+P11215; K562 CD11b/CD18 adhesion to fibrinogen, ATPlite luminescence; Mn2+ added to activate the integrin; 93,000 tested, 0.54% active; AID 1497; inhibition, % at 10 µM;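 active means primary inhibition of 50% or more at 10 µM, then 40% or more on retest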
CYP2C9 inh = inhibitors of human CYP2C9; inhibition, % at 5 µM; CYP2C9 Supersomes, luciferin-H conversion, luminescence; 96,000 tested, 20% active; AID 777; P11712;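 active means blocking of liver enzyme CYP2C9 beyond about 50% at 5 µM, limit read from the data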
CYP2C19 act = cytochrome P450 2C19 (human) activation; P33261; recombinant CYP2C19, luciferin-H EGE luminescence; active compounds read high; 0 = fully inhibited enzyme, 1 = untreated enzyme; activation factor at 5 µM; 96,000 tested, under 10 active;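 active means activation factor of at least 2 at 5 µM in the primary screen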
Target sequence (P33261 whole entry, looked up): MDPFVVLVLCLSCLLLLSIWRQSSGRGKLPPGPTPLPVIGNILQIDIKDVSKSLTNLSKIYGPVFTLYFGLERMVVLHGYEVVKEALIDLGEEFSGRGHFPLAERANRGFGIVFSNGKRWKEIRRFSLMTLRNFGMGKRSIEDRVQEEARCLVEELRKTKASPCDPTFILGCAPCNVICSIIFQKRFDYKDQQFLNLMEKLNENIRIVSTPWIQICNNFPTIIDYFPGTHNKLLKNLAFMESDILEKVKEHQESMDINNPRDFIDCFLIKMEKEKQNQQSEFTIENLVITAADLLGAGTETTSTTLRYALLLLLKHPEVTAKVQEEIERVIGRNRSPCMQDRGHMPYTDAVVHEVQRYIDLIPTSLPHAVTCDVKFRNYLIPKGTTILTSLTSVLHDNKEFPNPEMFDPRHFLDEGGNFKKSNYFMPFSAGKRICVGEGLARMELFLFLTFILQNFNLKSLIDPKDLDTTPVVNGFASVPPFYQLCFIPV
Mac1 fbg enh = enhancers of human CD11b/CD18 binding to fibrinogen; 93,000 tested, 0.07% active; activation, % at 10 µM; P05107+P11215; K562 CD11b/CD18 adhesion to fibrinogen, ATPlite luminescence; AID 1499;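 active means 10 µM primary screen giving 50% or more activity, confirmed by 40% or more on retest at that dose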
CYP2C9 act = increases human cytochrome P450 2C9 activity | recombinant CYP2C9, luciferin-H conversion, luminescence; active compounds read high; factor 1 = untreated enzyme, 0 = blocked | activation factor at 5 µM | 96,000 tested, 1.4% active | AID 1024;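 active means activation factor of 2 or more for CYP2C9 at a 5 µM dose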
CYP2C19 inhib = inhibitors of human CYP2C19; P33261; 96,000 tested, 21% active; CYP2C19 Supersomes, luciferin-H EGE luminescence, 30 min; inhibition, % at 5 µM; AID 778;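 active means CYP2C19 inhibition above a set limit at 5 µM in the primary screen, cut at about 50% in these data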
Of the large screens only hits and unclear results are named; the others gave an inactive call. This is a sample that favours compounds with a hit; in the whole collection about 28% have one here.

CCOC(=O)c1ccccc1NC(=O)CSc1nnnn1C1CCCCC1	CYP2C9 inh 72
CSCCC(NC(=O)c1ccc(C)o1)C(=O)O (stereo not drawn)	none
CC(=O)C(CC(=O)N1CCCc2ccccc21)C(=O)Nc1ccc(F)cc1 (stereo not drawn)	CYP2C19 inhib 71.3
COc1ccc(/C=C2/SC(=O)N(CCC(=O)Nc3ccccc3)C2=O)cc1OC	none (no result: CYP2C9 inh, CYP2C19 act, CYP2C9 act, CYP2C19 inhib)
O=C(c1cccnc1)N1CCN(c2ccc([N+](=O)[O-])cc2Cl)CC1	none (no result: CYP2C9 inh, CYP2C19 act, CYP2C9 act, CYP2C19 inhib)
Cn1c(=O)c2c(nc(N3CCN(Cc4ccccc4)CC3)n2CCCc2ccccc2)n(C)c1=O	CYP2C19 inhib 68
O=C(Nc1ccc(Cl)cc1)NC1CCCc2ccccc21 (stereo not drawn)	none (no result: CD11b adhes inh, Mac1 fbg enh)
Cc1cccc(C)c1Nc1nnc(SCc2cn3cccc(C)c3n2)s1	none (no result: CYP2C9 inh, CYP2C19 act, CYP2C9 act, CYP2C19 inhib)
CCNc1nc(NC(C)(C)C)nc(N(C#N)CC)n1	none (no result: CD11b adhes inh, Mac1 fbg enh)
O=C(CSc1nnc(CNC(=O)C23CC4CC(CC(C4)C2)C3)n1-c1ccccc1)Nc1ccccc1	none (no result: CYP2C9 inh, CYP2C19 act, CYP2C9 act, CYP2C19 inhib)
O=C(OCCN1C(=O)c2ccccc2C1=O)c1cnccn1	none
COc1ccc(Cl)cc1NC(=O)N1CCN(C2CCCCC2)CC1	CYP2C19 inhib 83
NC(=O)c1cnn2c1NC(c1ccc(F)cc1)CC2C(F)(F)F (stereo not drawn)	CYP2C9 inh 54, CYP2C19 inhib 62
O=C(COc1ccccc1)Nc1ccc(-c2nnc(-c3ccco3)o2)cc1	none
Cc1ccc(SCc2nc3ccccc3[nH]2)cc1	CYP2C19 inhib 89 (no result: CD11b adhes inh, Mac1 fbg enh)
O=C(Nc1cccnc1)c1ccc(Cl)c(S(=O)(=O)N2CCCCCC2)c1	CYP2C9 inh 85, CYP2C19 inhib 88
Cc1c(N=C2SCC(=O)N2/N=C\c2ccc(Br)cc2)c(=O)n(-c2ccccc2)n1C	none (no result: CYP2C9 inh, CYP2C19 act, CYP2C9 act, CYP2C19 inhib)
CCOc1ccc(Cl)cc1CSc1n[nH]c(CC)n1	CYP2C9 inh 72, CYP2C19 inhib 94
COc1ccc(C(=O)Nc2nnc(C(F)(F)F)s2)cc1	CYP2C9 inh 75
CCOC(=O)C1=C(C(C)=O)C(c2cccnc2)C(C#N)=C(N)O1 (stereo not drawn)	none
Cc1nnc(-c2cnn(-c3ccccc3)c2N)n1Cc1ccccc1	none (no result: CD11b adhes inh, Mac1 fbg enh)
O=C(COC(=O)COc1ccc(Cl)cc1)NCc1cccs1	none (no result: CYP2C9 inh, CYP2C19 act, CYP2C9 act, CYP2C19 inhib)
COc1ccc(NC(=O)CN(c2ccc(C(C)C)cc2)S(=O)(=O)c2c(C)noc2C)cc1OC	CYP2C19 inhib 52.3
CCOC(=O)c1c(C)n(C)c2ccc(OCC(O)Cn3c(C)nc4ccccc43)cc12 (stereo not drawn)	CYP2C9 inh 70
CCC(=O)N(Cc1cc2cc(OC)ccc2[nH]c1=O)c1ccc(C)cc1C	CYP2C9 inh 55
Cc1c(C(C)O)nnn1-c1nonc1N (stereo not drawn)	none
Cc1ccc(C)c(CN2CCCN(C(=O)Cn3ncc4c3-c3ccccc3OC4)C2)c1	CYP2C9 inh 55.5, CYP2C19 inhib 79.4
CCN1C(=O)N(C)C(N(O)C(=O)NC)C1(C)C (stereo not drawn)	none
CNC(=O)c1cc(C)c(-c2ccccc2)s1	none
N#Cc1nc(COc2ccccc2)oc1N1CCOCC1	none
N#C/C(=C\c1ccc(Cl)cc1)c1n[nH]c(Cn2cncn2)n1	CYP2C9 inh 68.3
COc1ccc(-c2nnc(SCC(=O)Nc3nc4ccccc4s3)n2C)cc1	none
O=C(O)c1ccccc1NS(=O)(=O)c1ccccc1C(F)(F)F	CYP2C9 inh 66
COc1cc(OC)c(NC(=O)CCc2ccccc2)cc1Cl	CYP2C19 inhib 84.0
CCN1C(=O)S/C(=C/c2ccc(Sc3nc4ccccc4[nH]3)o2)C1=O	none (no result: CYP2C9 inh, CYP2C19 act, CYP2C9 act, CYP2C19 inhib)
COC(=O)Cn1ncc2c3ccccc3n(C)c2c1=O	none
COc1ccccc1OCCn1c(=O)sc2ccccc21	CYP2C9 inh 66.0, CYP2C19 inhib 68.2
O=C(c1cc2ccccc2oc1=O)N(Cc1ccco1)CC1CCCO1 (stereo not drawn)	CYP2C9 inh 55
O=C(O)CCN1C(=O)C(=C2CCCCCC2)SC1=S	none
Cc1occc1C(=O)Nc1ccc2c(c1)OCO2	CYP2C19 inhib 54.1
Cc1cc(C)c(C)c(S(=O)(=O)N2C(=S)NC(=O)C2C(C)C)c1C (stereo not drawn)	none
CCn1c(SCC(=O)Nc2ccc(S(N)(=O)=O)cc2)nnc1-c1cccc(OC)c1	none
CN(C1CCCCC1)S(=O)(=O)c1ccc(NC(=S)NC(=O)c2cccs2)cc1	none (no result: CD11b adhes inh, Mac1 fbg enh)
C(=N\n1cnnc1)/c1ccc(OCc2ccccc2)cc1	CYP2C9 inh 81.0, CYP2C19 inhib 70.4
CCSc1ncnc2c1oc1ccccc12	none
COc1cc2c(cc1OC)-c1cc(OCc3cccnc3)nc(=O)n1CC2	none
CCCOc1ccc(C(C(=O)OCCN(CC)CC)c2ccccc2)cc1 (stereo not drawn)	none
C/C=C/c1c(F)c(F)c(Oc2ccc(C(=O)O)cc2)c(F)c1F	CYP2C9 inh 81
O=C(c1ccco1)N1CCN(C(=O)C2CCCc3c2[nH]c2ccc(Cl)cc32)CC1 (stereo not drawn)	none
O=C(c1ccccc1)C1C(=O)c2ccccc2C1=O	none
COc1ccc2c(c1)-c1c(sn(-c3ccc(OC)c(OC)c3)c1=S)C(C)(C)N2	CYP2C9 inh 59 (no result: CD11b adhes inh, Mac1 fbg enh)
COc1ccccc1NS(=O)(=O)c1cccc2cccnc12	CYP2C19 inhib 70
COc1ccc(C2C(C#N)=C(SC)NC3=C2C(=O)CC(C)(C)C3)cc1 (stereo not drawn)	CYP2C9 inh 73.3
Nc1ccnn1Cc1cccs1	none (no result: CYP2C9 inh, CYP2C19 act, CYP2C9 act, CYP2C19 inhib)
O=C(NCc1ccco1)c1ccc(S(=O)(=O)c2cccc(S(=O)(=O)N3CCOCC3)c2)cc1	CYP2C19 inhib 50.6
Cc1cc(C)cc(NC(=O)CSc2nc3c(c(=O)[nH]2)CN(Cc2ccc(F)cc2)CC3)c1	none (no result: CYP2C9 inh, CYP2C19 act, CYP2C9 act, CYP2C19 inhib)
CCN1CCN(C(c2ccc(F)cc2)c2nnnn2Cc2cccs2)CC1 (stereo not drawn)	none
CCOC(=O)COc1ccc(C(=O)NC2CCCCC2)cc1	CYP2C9 act 3
Brc1ccc(-c2nc3ncccn3c2Nc2ccc3c(c2)OCCO3)o1	CYP2C9 inh 57.5
O=C(COC(=O)CCNS(=O)(=O)c1cccc(C(F)(F)F)c1)NC(=O)NC1CCCCC1	CYP2C9 inh 79, CYP2C19 inhib 69
CCOC(=O)C1=C(N)Oc2cc(O)ccc2C1c1cccnc1 (stereo not drawn)	CYP2C9 inh 90.5, CYP2C19 inhib 89.2
CC(C)(C)c1cc(C(=O)N/N=C/c2ccc(F)cc2)n(-c2ccccc2)n1	CYP2C9 inh 65
COc1cccc(NC(=O)Cn2nnc(-c3ccccc3N)n2)c1	CYP2C19 inhib 51.9
COc1cc(OC)c(S(=O)(=O)N2CCCCC2)cc1S(=O)(=O)N1CCCCC1	CYP2C19 inhib 64.0
CCCC(C(=O)NCc1ccco1)N(C(=O)CNS(=O)(=O)c1ccc(Cl)cc1)C1CCCC1 (stereo not drawn)	CYP2C9 inh 80, CYP2C19 inhib 92
Cc1ccc(CNC(=O)CCCn2c(=O)c3ccccc3n(CC(=O)NC3CCCC3)c2=O)cc1	CYP2C9 inh 75.0 (no result: CD11b adhes inh, Mac1 fbg enh)
COc1ccc(CCC(=O)Nc2nc3ccccc3[nH]2)cc1OC	none
COc1cccc(NC(=O)c2nnn(Cc3ccc(Br)cc3F)c2N)c1	none
CCCn1cc(SCC(=O)Nc2ccc3c(c2)OCO3)c2ccccc21	CYP2C9 inh 77, CYP2C19 inhib 74
N#Cc1cc(S(=O)(=O)c2ccccc2)c(N)[nH]c1=O	none

Assay outcomes from PubChem BioAssay.
